Source: PubChem BioAssay (Tox21)
Records with an inconclusive call do not appear. Calls of active or inactive are those of the source. Unless noted, calls follow the shape of the dose curve; as a rule, active = well fitted curve in the direction sought with a large enough effect in the repeat runs; inconclusive = weak or mixed curves; inactive = no such curve, though single readings can be large; an effect the other way counts as inactive or inconclusive.

Key:
[1] = qHTS assay to identify small molecule agonists of the vitamin D receptor (VDR) signaling pathway - cell viability counter screen (AID 743224); also: series mostly up to about 63 µM; % is scaled to controls: 0 for no effect and ±100 for the full control effect; nearly all actives have a fitted effect of over 50% in size
Outline: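 VDR-bla cells were preincubated 4 h at 37C/5% CO2, then exposed to compounds for 16 h. After the 2 h room-temperature bla FRET read, CellTiter-Glo was added to the same wells and luminescence read after 30 min.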

[2] = qHTS assay to identify small molecule antagonists of the vitamin D receptor (VDR) signaling pathway - cell viability counter screen (AID 743225); also: % is scaled to controls: 0 for no effect and ±100 for the full control effect; nearly all actives have a fitted effect of over 50% in size
Outline: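 Read-out: CellTiter-Glo luminescence measured 30 min after reagent addition at room temperature. Cells were VDR-bla HEK 293T exposed 16 h at 37C, 5% CO2, to compound with 3 nM final calcitriol agonist.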

[3] = qHTS assay to identify small molecule agonists of the NFkB signaling pathway - cell viability counter screen (AID 1159515; calls by dose curve; also: nearly all actives have a fitted effect of over 55% in size; also: potency is read from the fitted curve at half-maximal effect; as to activity, negative = cytotoxic: series mostly up to about 61 µM; % is scaled to controls: 0 for no effect and ±100 for the full control effect)
Outline: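 NFkB-bla ME-180 cells, 2,000/well, were plated overnight at 37 C, 5% CO2, then exposed to compounds in DMSO for 5 hr. After the bla FRET read, CellTiter-Glo was added to the same wells; luminescence was read after 30 min at room temperature.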

[4] = qHTS assay to identify small molecule agonists of the endoplasmic reticulum stress response signaling pathway (AID 1159516; active = well fitted activation curve with a large enough effect in the signal ratio in the repeat runs, not every such curve was filed as active; the % refers to the signal ratio; also: % is scaled to controls: 0 for no effect and ±100 for the full control effect)
Outline: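 CellSensor ESRE-bla HeLa cells, carrying a beta-lactamase reporter driven by the ER stress response element, were plated overnight and exposed to compounds for 5 hr at 37 C. Reporter activity was read as FRET substrate fluorescence after 2 hr at room temperature.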

[5] = qHTS assay to identify small molecule agonists of the endoplasmic reticulum stress response signaling pathway - cell viability counter screen (AID 1159517; calls by dose curve; also: series mostly up to about 61 µM; % is scaled to controls: 0 for no effect and ±100 for the full control effect; nearly all actives have a fitted effect of over 50% in size)
Outline: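 CellTiter-Glo was added to wells already read for beta-lactamase FRET, and luminescence was recorded 30 min later. Cells: ESRE-bla HeLa, 1,500 per well, compound exposure 5 hr at 37 C.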

[6] = qHTS assay to identify small molecule antagonists of the retinoid-related orphan receptor gamma (ROR-gamma) signaling pathway - cell viability counter screen (AID 1159520); also: nearly all actives have a fitted effect of over 50% in size; also: potency is read from the fitted curve at half-maximal effect
Outline: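 Tet-on ROR gamma CHO cells (1,000/well) were plated 4 hr, given compounds in DMSO for 2 hr at 37 C, then induced with 1 uM final doxycycline for 16 hr. Viability was read as ATP by CellTiter-Glo luminescence after 30 min.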

[7] = target: Nuclear receptor ROR-gamma (Homo sapiens) (UniProt P51449); test: qHTS assay to identify small molecule antagonists of the retinoid-related orphan receptor gamma (ROR-gamma) signaling pathway (AID 1159521; also: nearly all actives have a fitted effect of over 50% in size; also: potency is read from the fitted curve at half-maximal effect)
Outline: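 CHO Tet-on RORγ, RORE-luc reporter. Cpd 2 h pre-incubation, then dox hyclate 1 uM final, 16 h, 37 C/5% CO2. ONE-Glo luminescence; decrease = antagonist.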

[8] = qHTS assay to identify small molecule agonists of the AP-1 signaling pathway - cell viability counter screen (AID 1159525; calls by dose curve; also: nearly all actives have a fitted effect of over 55% in size)
Outline: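 ME-180 AP-1-bla, 2500 cells/well, Opti-MEM + 0.5% dialyzed FBS; overnight 37 °C; cpd 15-pt titration, 5 h 37 °C; CellTiter-Glo 30 min RT; luminescence read; normalised to TOAB and DMSO controls.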

[9] = qHTS assay to identify small molecule antagonists of the retinoid acid receptor (RAR) signaling pathway - cell viability counter screen (AID 1159551); also: % is scaled to controls: 0 for no effect and ±100 for the full control effect; nearly all actives have a fitted effect of over 35% in size
Outline: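 C3RL4 cells were seeded overnight at 37 C, then treated with compounds plus 1 uM (final) retinol for 6 h at 37 C. Viability was read as ATP by CellTiter-Glo luminescence after 30 min at room temperature.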

[10] = qHTS assay to identify small molecule antagonists of the retinoic acid receptor (RAR) signaling pathway (AID 1159552)
Outline: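 Cells of the C3RL4 line were seeded, incubated overnight, then dosed with compounds in DMSO followed immediately by retinol (1 uM final). Six hours later luciferase detection reagent went in; signal was measured after 30 min at RT.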

[11] = target: Retinoic acid receptor RXR-alpha (Homo sapiens) (UniProt P19793); test: qHTS assay to identify small molecule agonists of the RXR signaling pathway (AID 1159527; calls by dose curve; also: % is scaled to controls: 0 for no effect and ±100 for the full control effect; nearly all actives have a fitted effect of over 35% in size)
Retinoic acid receptor RXR-alpha (Homo sapiens), sequence (P19793 whole entry, looked up): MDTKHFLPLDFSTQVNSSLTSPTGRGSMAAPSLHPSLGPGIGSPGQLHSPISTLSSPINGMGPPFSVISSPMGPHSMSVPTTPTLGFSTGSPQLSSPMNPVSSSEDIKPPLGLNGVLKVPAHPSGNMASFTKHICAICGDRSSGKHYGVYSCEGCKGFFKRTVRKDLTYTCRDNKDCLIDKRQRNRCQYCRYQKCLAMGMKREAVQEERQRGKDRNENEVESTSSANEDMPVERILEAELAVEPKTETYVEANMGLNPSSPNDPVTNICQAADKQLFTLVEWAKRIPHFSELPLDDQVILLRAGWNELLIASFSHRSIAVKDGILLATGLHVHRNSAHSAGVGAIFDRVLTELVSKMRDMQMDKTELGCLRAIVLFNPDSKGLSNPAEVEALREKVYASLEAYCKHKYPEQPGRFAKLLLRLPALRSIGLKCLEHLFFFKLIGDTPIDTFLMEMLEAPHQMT
Outline: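 Read-out: beta-lactamase FRET ratio (405 nm excitation, 460 and 530 nm emission) after 2 hr substrate loading at room temperature. Cells were RXR-alpha-UAS-bla HEK 293T treated with compounds for 16 hr in 2% charcoal-stripped FBS medium.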

[12] = qHTS assay to identify small molecule agonists of the RXR signaling pathway - cell viability counter screen (AID 1159529); also: nearly all actives have a fitted effect of over 50% in size; also: potency is read from the fitted curve at half-maximal effect
Outline: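 HEK 293T RXRa-bla cells, 2% CS-FBS; 5 h settle; cpd 16 h 37 C, 5% CO2; CellTiter-Glo 30 min RT, luminescence. Tetraoctyl ammonium bromide as positive control.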

[13] = qHTS assay to identify small molecule agonists of the AP-1 signaling pathway (AID 1159526; calls by dose curve; also: % is scaled to controls: 0 for no effect and ±100 for the full control effect)
[14] = qHTS assay to identify small molecule agonists of the retinoic acid receptor (RAR) signaling pathway (AID 1159553); also: % is scaled to controls: 0 for no effect and ±100 for the full control effect
Outline: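 C3RL4 cells carrying a RARE luciferase reporter were plated overnight at 37 C, then exposed to compounds in DMSO for 6 hr at 37 C and 5% CO2. Luminescence was read 30 min after luciferase reagent addition at room temperature.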

C[C@@H]1C[C@H]2O[C@@]3(O[C@@H]2C(C)(C)O)[C@H](O)[C@@]2(C)[C@@H]4CC[C@H]5C(C)(C)[C@@H](O[C@@H]6OC[C@@H](O)[C@H](O)[C@H]6O)CC[C@@]56C[C@@]46CC[C@]2(C)[C@@H]13
inactive: Potency [1] | Potency [2] | Potency [3] | Potency [4] | Potency [5] | Potency [6] | Potency [7] | Potency [8] | Potency [9] | Potency [10]

CN1CCN(C(c2ccccc2)c2ccccc2)CC1
inactive: Potency [1] | Potency [2] | Potency [3] | Potency [4] | Potency [5] | Potency [6] | Potency [7] | Potency [11] | Potency [12] | Potency [9]

O=C1OC(=O)C2C3C=CC(C3)C12 (stereo not given)
inactive: Potency [1] | Potency [2] | Potency [3] | Potency [4] | Potency [5] | Potency [6] | Potency [7] | Potency [13] | Potency [11] | Potency [12] | Potency [9] | Potency [10] | Potency [14]

O[C@@H](COc1cccc2ncccc12)CN1CCN(C2c3ccccc3[C@@H]3[C@H](c4ccccc42)C3(F)F)CC1 (stereo not given in full)
inactive: Potency [3] | Potency [4] | Potency [5] | Potency [6] | Potency [7] | Potency [13] | Potency [9]

Cc1cccc(Nc2ccccc2)c1
inactive: Potency [1] | Potency [2] | Potency [3] | Potency [4] | Potency [5] | Potency [6] | Potency [7] | Potency [12] | Potency [10]

CCN(CC)CCOC(=O)C(c1ccccc1)C1CCCCC1 (stereo not given)
inactive: Potency [1] | Potency [2] | Potency [3] | Potency [4] | Potency [5] | Potency [6] | Potency [7] | Potency [14]

C/C(=C(\CCOP(=O)(O)O)SC(=O)c1ccccc1)N(C=O)Cc1cnc(C)nc1N
inactive: activity change, negative = cytotoxicity [1] -3.71% [at 5.95 µM] | viability change, negative = cytotoxic [2] 2.62% [at 6.95 µM] | activity, negative = cytotoxic [3] 2.97% [at 6.95 µM] | activation [4] -0.946% [at 6.95 µM] | activity change, negative = cytotoxicity [5] 8.35% [at 6.95 µM] | activity, negative = cytotoxicity [6] -0.156% [at 8.39 µM] | viability change, negative = cytotoxic [8] -3.18% [at 6.97 µM] | activation [13] -6.29% [at 6.97 µM] | activation [11] 7.58% [at 6.98 µM] | activity change, negative = cytotoxicity [12] -1.63% [at 6.97 µM] | activity change, negative = cytotoxicity [9] 2.57% [at 8.39 µM] | activity, negative = inhibition [10] 10.1% [at 8.39 µM] | activation [14] 0.351% [at 8.36 µM]

Clc1ccc2c(c1)CCc1cccnc1C2=C1CCNCC1
inactive: Potency [3] | Potency [4] | Potency [5] | Potency [6] | Potency [7] | Potency [13] | Potency [9]

CN(Cc1ccc(C(C)(C)C)cc1)Cc1cccc2ccccc12
active: Potency [3] 21.3 µM | Potency [12] 10.7 µM
inactive: Potency [4] | Potency [5] | Potency [6] | Potency [7] | Potency [10] | Potency [14]

NCc1ccccc1Sc1ccccc1CO
inactive: Potency [1] | Potency [2] | Potency [3] | Potency [4] | Potency [5] | Potency [6] | Potency [8] | Potency [13] | Potency [11] | Potency [12] | Potency [9] | Potency [10] | Potency [14]

CCCCCCCCCCCCCCCCOS(=O)(=O)O
inactive: Potency [3] | Potency [4] | Potency [5] | Potency [6] | Potency [7] | Potency [9]

CCN(CC)c1ccc2c(-c3ccccc3C(=O)O)c3ccc(=[N+](CC)CC)cc-3oc2c1
inactive: Potency [2] | Potency [3] | Potency [4] | Potency [5] | Potency [7] | Potency [8]
active: Potency [6] 19.3 µM

CCCCCCCC#N
inactive: Potency [2] | Potency [3] | Potency [4] | Potency [5] | Potency [6] | Potency [7] | Potency [8] | Potency [9]

C1CCCNCCC1
inactive: Potency [1] | Potency [2] | Potency [3] | Potency [4] | Potency [5] | Potency [6] | Potency [7] | Potency [13] | Potency [12]

CCOC(=O)NCCOc1ccc(Oc2ccccc2)cc1
active: Potency [7] 43.3 µM
inactive: Potency [1] | Potency [2] | Potency [3] | Potency [4] | Potency [5] | Potency [6] | Potency [9] | Potency [10]

O=C(O)c1ccco1
inactive: Potency [1] | Potency [3] | Potency [4] | Potency [5] | Potency [6] | Potency [8] | Potency [13] | Potency [12] | Potency [9]

COC(C)OC
inactive: Potency [2] | Potency [3] | Potency [4] | Potency [5] | Potency [6] | Potency [8] | Potency [13] | Potency [11] | Potency [12] | Potency [9] | Potency [10] | Potency [14]

O=C(O)CNCC(=O)O
inactive: activity change, negative = cytotoxicity [1] -6.84% [at 5.95 µM] | viability change, negative = cytotoxic [2] -0.385% [at 6.95 µM] | activity, negative = cytotoxic [3] 11.1% [at 6.95 µM] | activation [4] -0.0292% [at 6.95 µM] | activity change, negative = cytotoxicity [5] -2.31% [at 6.95 µM] | activity, negative = cytotoxicity [6] 0.267% [at 8.39 µM] | viability change, negative = cytotoxic [8] 2.06% [at 6.97 µM] | activation [13] -4.84% [at 6.97 µM] | activation [11] 1.94% [at 6.98 µM] | activity change, negative = cytotoxicity [12] 3.65% [at 6.97 µM] | activity change, negative = cytotoxicity [9] -1.04% [at 8.39 µM]

CCCCCCCC/C=C\CCCCCCCC(=O)OCC
inactive: Potency [1] | Potency [2] | Potency [3] | Potency [4] | Potency [5] | Potency [6] | Potency [8] | Potency [13] | Potency [12] | Potency [9] | Potency [10] | Potency [14]

Cc1cccc(C)c1NC(=O)CN(CC(=O)O)CC(=O)O
inactive: Potency [1] | Potency [2] | Potency [3] | Potency [4] | Potency [5] | Potency [6] | Potency [8] | Potency [13] | Potency [11] | Potency [12] | Potency [9]

CCCCCCCCCCCc1ccccc1
inactive: Potency [1] | Potency [2] | Potency [3] | Potency [4] | Potency [5] | Potency [6] | Potency [8] | Potency [13] | Potency [11] | Potency [12] | Potency [9] | Potency [10] | Potency [14]

CCCCCCCN
inactive: Potency [1] | Potency [2] | Potency [3] | Potency [4] | Potency [5] | Potency [6] | Potency [8] | Potency [13] | Potency [12] | Potency [9]

CC1=CCCC(C)(C)C12CCC(C)O2 (stereo not given)
inactive: Potency [1] | Potency [2] | Potency [3] | Potency [4] | Potency [5] | Potency [6] | Potency [8] | Potency [13] | Potency [11] | Potency [9]
